Results as given in PubChem BioAssay AID485336 (The Scripps Research Institute Molecular Screening Center, 2010).
Results with a measured potency or affinity are listed apart. Active and inactive are the calls of the source.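 Rule for the calls: active = average inhibition at 10 µM of 40% or more; inactive = average inhibition at 10 µM below 40%.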

target: Krueppel-like factor 5 (Homo sapiens) (UniProt Q13887); experiment: reduction of KLF5 protein levels, late-stage follow-up, orthogonal assay for KLF5 inhibitor project, western blot, chemiluminescence, DLD-1 cells, titration (AID 485336); details: DLD-1 KLF5 protein level, 24 h; series mostly up to 20 µM
Sequence (Q13887 whole entry, looked up): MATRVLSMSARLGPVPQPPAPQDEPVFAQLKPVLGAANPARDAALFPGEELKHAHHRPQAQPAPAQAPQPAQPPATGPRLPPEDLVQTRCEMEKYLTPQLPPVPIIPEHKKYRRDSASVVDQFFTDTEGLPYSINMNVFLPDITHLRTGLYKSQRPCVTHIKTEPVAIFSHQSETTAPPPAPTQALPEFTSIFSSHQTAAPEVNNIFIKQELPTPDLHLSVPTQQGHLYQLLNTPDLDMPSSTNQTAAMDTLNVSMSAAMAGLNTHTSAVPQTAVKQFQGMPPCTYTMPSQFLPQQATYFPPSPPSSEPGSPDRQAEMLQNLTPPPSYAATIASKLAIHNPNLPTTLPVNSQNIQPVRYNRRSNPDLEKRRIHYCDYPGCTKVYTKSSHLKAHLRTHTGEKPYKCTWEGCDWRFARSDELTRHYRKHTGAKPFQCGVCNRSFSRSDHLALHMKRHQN

outcome, inactive:
CCOC(=O)c1sc(NC(=O)c2ccc3ncsc3c2)nc1C
CCOC(=O)c1sc(NC(=O)c2cc3c(s2)CCC(C)C3)nc1C (stereo not given)
Cc1ccc2nc(NC(=O)CCCc3nc4ccccc4s3)sc2c1
CCCc1ccc(-c2ccc(/C=C/C(=O)O)cc2)nc1
COC(=O)c1ccc2nc(Nc3nc4ccc(F)cc4s3)sc2c1
